According to PubChem BioAssay (NCATS):
Values joined by “and” are separate entries in the source; they are usually repeats but may differ in a detail not shown here. Equal values may be shown once. Records with an inconclusive call do not appear. Active and inactive are the calls of the source. Unless noted, calls follow the shape of the dose curve; as a rule, active = well fitted inhibition curve with a large enough effect; inconclusive = small, poorly fitted or top-dose-only effect; inactive = no such curve, though single readings can be large or run the other way.

Assay: S16 Schwann cell PMP22 intronic element firefly luciferase assay (AID 624032); also: nearly all actives have a fitted effect of over 30% in size; also: potency is read from the fitted curve at half-maximal effect;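 as to activity change, negative = inhibition: plate controls were DMSO for no effect and PTC124 positive control mean for full effect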
Conditions: S16 rat Schwann cells, PMP22 element FLuc, 24 h; series mostly up to 57.5 µM; activity change, negative = inhibition: at the top concentration
Procedure, shortened: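 Luciferase reporter of PMP22 intronic-element expression in stably transfected S16 rat Schwann cells, read by ONE-Glo luminescence after 24 h compound exposure at 37 C. Activity scaled between DMSO (0%) and positive-control PTC124; concentration-effect curves quality-classified.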

Structure (SMILES)	activity change, negative = inhibition	Potency
OC(Cn1cncn1)(Cn1cncn1)c1ccc(F)cc1F	-2.25% (inactive)	–
Cc1ccnc2c1NC(=O)c1cccnc1N2C1CC1	-4.99% (inactive)	–
CN(C)c1ccc(C(=C2C=CC(=[N+](C)C)C=C2)c2ccc(N(C)C)cc2)cc1	–	9.07 µM (active)
O=C(O)c1cc(=O)[nH]c(=O)[nH]1	23.7% (inactive)	–
CC1=NN(c2ccccc2)C(=O)C1	17.6% (inactive)	–
Cc1nnc(NS(=O)(=O)c2ccc(N)cc2)s1	-4.65% (inactive)	–
CCc1cc(C(N)=S)ccn1	-26.7% (inactive)	–
Cc1cc(NS(=O)(=O)c2ccc(N)cc2)no1	-18.9% (inactive)	–
C[C@]12C=CC(=O)C=C1CC[C@@H]1[C@@H]2C(=O)C[C@@]2(C)[C@H]1CC[C@]2(O)C(=O)CO	4.08% (inactive)	–
Cc1ncc([N+](=O)[O-])n1CCO	-24.9% (inactive)	–
S=P(N1CC1)(N1CC1)N1CC1	-15.5% (inactive)	–

Assay: S16 Schwann cell PMP22 intronic element beta-lactamase assay (AID 624044; calls by dose curve;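 also: 0% = DMSO and -100% = potassium clavulanate positive control; nearly all actives have a fitted effect of over 15% in size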)
Conditions: S16 rat Schwann cells, PMP22 element beta-lactamase FRET, 24 h; series mostly up to 38.3 µM; ratio activity, negative = inhibition: at the top concentration
Procedure, shortened: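 Rat S16 Schwann cells with beta-Lac driven by a PMP22 intronic element, compound-treated 24 h at 37 °C. LiveBLAzer FRET B/G read: 460 nm normalized to potassium clavulanate vs DMSO; 535 nm FRET as viability; concentration-effect curves classified.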

Structure (SMILES)	ratio activity, negative = inhibition
OC(Cn1cncn1)(Cn1cncn1)c1ccc(F)cc1F	-5% (inactive)
CC1=NN(c2ccccc2)C(=O)C1	4.13% (inactive)
N[C@@H](Cc1ccc(O)c(O)c1)C(=O)O	4.04% (inactive)
CCc1cc(C(N)=S)ccn1	4.31% (inactive)
C[C@]12C=CC(=O)C=C1CC[C@@H]1[C@@H]2C(=O)C[C@@]2(C)[C@H]1CC[C@]2(O)C(=O)CO	-4.67% (inactive)
S=P(N1CC1)(N1CC1)N1CC1	-6.71% (inactive)

Assay: qHTS assay for small molecule agonists of the antioxidant response element (ARE) signaling pathway (AID 651741; active = well fitted activation curve with a large enough effect in the signal ratio; the % refers to the signal ratio; also: potency is read from the fitted curve at half-maximal effect; as to activation: % of control where 0% means no effect)
Conditions: HepG2 ARE-bla reporter, beta-lactamase FRET ratio, 16 h; series mostly up to 96 µM; activation: at the top concentration
Procedure, shortened: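 Quantitative HTS in HepG2 cells stably expressing an ARE-beta-lactamase reporter; 16 h compound exposure at 37 C, followed by 2 h room-temperature incubation with LiveBLAzer B/G FRET substrate and fluorescence measurement.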

Structure (SMILES)	activation	Potency
NNC(=O)c1ccncc1	2.11% (inactive)	–
Cc1ccnc2c1NC(=O)c1cccnc1N2C1CC1	-0.886% (inactive)	–
O=C(O)c1cc(=O)[nH]c(=O)[nH]1	1.46% (inactive)	–
O=C(N[C@H](CO)[C@H](O)c1ccc([N+](=O)[O-])cc1)C(Cl)Cl	0.648% (inactive)	–
Cc1nnc(NS(=O)(=O)c2ccc(N)cc2)s1	4.16% (inactive)	–
COc1ccc2cc3[n+](cc2c1OC)CCc1cc2c(cc1-3)OCO2	–	33.5 µM (active)
CCc1cc(C(N)=S)ccn1	-1.2% (inactive)	–
Cc1cc(NS(=O)(=O)c2ccc(N)cc2)no1	0.813% (inactive)	–
Cc1ncc([N+](=O)[O-])n1CCO	-0.558% (inactive)	–

Assay: qHTS assay for small molecule activators of the p53 signaling pathway (AID 651743; active = well fitted activation curve with a large enough effect in the signal ratio, not every such curve was filed as active; the % refers to the signal ratio; also: % of control where 0% means no effect)
Conditions: HCT-116 p53RE-bla, beta-lactamase FRET ratio, 16 h; stronger effect = higher value
Procedure, shortened: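 Read-out is fluorescence intensity from the LiveBLAzer B/G FRET substrate, added for 2 hours at room temperature after HCT-116 p53RE-bla cells had been incubated with compounds for 16 hours at 37 C.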

Structure (SMILES)	activation
NNC(=O)c1ccncc1	0.245% (inactive)
OC(Cn1cncn1)(Cn1cncn1)c1ccc(F)cc1F	-0.436% (inactive)
Cc1ccnc2c1NC(=O)c1cccnc1N2C1CC1	-7.19% (inactive)
O=C(O)c1cc(=O)[nH]c(=O)[nH]1	-1.01% (inactive)
CC1=NN(c2ccccc2)C(=O)C1	-1.06% (inactive) and 1.05% (inactive)
O=C(N[C@H](CO)[C@H](O)c1ccc([N+](=O)[O-])cc1)C(Cl)Cl	0.234% (inactive) and 2.8% (inactive)
Cc1nnc(NS(=O)(=O)c2ccc(N)cc2)s1	-1.27% (inactive)
COc1ccc2cc3[n+](cc2c1OC)CCc1cc2c(cc1-3)OCO2	9.7% (inactive)
CCc1cc(C(N)=S)ccn1	-0.635% (inactive) and 1.18% (inactive)
Cc1cc(NS(=O)(=O)c2ccc(N)cc2)no1	-3.47% (inactive)
Cc1ncc([N+](=O)[O-])n1CCO	-1.78% (inactive)
S=P(N1CC1)(N1CC1)N1CC1	23.1% (inactive)

Assay: qHTS assay for small molecule activators of the nuclear factor-kappa B (NF-kB) signaling pathway (AID 651749; active = well fitted activation curve with a large enough effect in the signal ratio; the % refers to the signal ratio; also: % of control where 0% means no effect)
Conditions: NF-kB-bla ME-180 cells, beta-lactamase FRET ratio, 16 h; stronger effect = higher value
Procedure, shortened: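 Readout: beta-lactamase reporter driven by an NF-kB response element, detected fluorescently as loss of FRET. Cells were the ME-180 line, treated 16 hr at 37C with pin-transferred compound.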

Structure (SMILES)	activation
NNC(=O)c1ccncc1	-1.16% (inactive)
OC(Cn1cncn1)(Cn1cncn1)c1ccc(F)cc1F	-1.38% (inactive)
CC1=NN(c2ccccc2)C(=O)C1	1.02% (inactive) and -0.66% (inactive)
O=C(N[C@H](CO)[C@H](O)c1ccc([N+](=O)[O-])cc1)C(Cl)Cl	-1.34% (inactive) and 1.06% (inactive)
N[C@@H](Cc1ccc(O)c(O)c1)C(=O)O	0.678% (inactive)
CCc1cc(C(N)=S)ccn1	0.391% (inactive) and -1.64% (inactive)
N=C(N)c1ccc(OCCCCCOc2ccc(C(=N)N)cc2)cc1	0.454% (inactive) and 0.519% (inactive)
C[C@]12C=CC(=O)C=C1CC[C@@H]1[C@@H]2C(=O)C[C@@]2(C)[C@H]1CC[C@]2(O)C(=O)CO	1.39% (inactive)
S=P(N1CC1)(N1CC1)N1CC1	0.913% (inactive)
